Experimental data taken from PubChem BioAssay (NCATS).
Inconclusive results are not listed. Activity calls are given as the source filed them. Calls follow the shape of the dose curve; as a rule, active = well fitted curve in either direction with a large enough effect (not every such curve was filed as active); inconclusive = small, poorly fitted or top-dose-only effect, or another doubt; inactive = flat fitted curve, though single readings scatter.

Experiment: NFAT Signaling Pathway (AID 444);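 also: carbachol stimulus at about its EC50 of 1 µM final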
Details: Jurkat NFAT-bla M1, carbachol, beta-lactamase ratio, 5 h; at 7.69 µM (top of the series) unless noted
How it was run: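 Read-out: CCF4 FRET ratio (460 nm/530 nm) after 1 h RT dye loading, used for %activity and AC50 from titration series. Cells: Jurkat NFAT-β-lactamase/M1 line, treated with compound plus 1 uM carbachol for 5 h, 37 °C.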
% is scaled to controls: 0 for no effect and ±100 for the full control effect.

Activity change, negative = inhibition, inactive:
CN(C)C(=O)c1ccc(-c2ccc3ncnc(N(C)Cc4ccco4)c3c2)cc1 8.43%, Cc1ccccc1-c1nccc(-n2ccnc2)n1 -8.66%, CN(C)Cc1ccccc1-c1nccc(NC2CC2)n1 1.25%, c1ccc2c(NC3CC3)nc(-c3ccoc3)nc2c1 -16.4%, N#Cc1cccc(-c2cc(-n3ccnc3)ncn2)c1 4.55%, COc1cccc(-c2cncnc2NCCc2cnc[nH]2)c1 -4.17%, FC(F)(F)c1ccccc1-c1cncnc1NCCc1cnc[nH]1 -20%, CN(Cc1ccco1)c1ccnc(-c2ccoc2)n1 -2.04%, COc1cccc(-c2nc(NCc3cnc(C)cn3)c3ccccc3n2)c1 20.9%, c1cncc(-c2ccc3ncnc(N4CCNCC4)c3c2)c1 26.4%, CN(C)C(=O)c1ccc(-c2cncnc2NCCN2CCOCC2)cc1 -6.2%, COc1ccc2[nH]cc(CCNc3cc(-c4ccccc4CN(C)C)ncn3)c2c1 -12.7%, COc1ccc2[nH]cc(CCNc3ccnc(-c4ccccc4C)n3)c2c1 8.54%, CC(=O)NCCNc1nc(-c2ccc3c(c2)OCO3)nc2ccccc12 5.61%, N#Cc1cccc(-c2cc(NCc3cccnc3)ncn2)c1 3.13%, c1ccc(Nc2ncncc2-c2ccc3c(c2)OCO3)cc1 9.45%, COc1ccc2[nH]cc(CCNc3ncncc3-c3ccc(C(=O)N(C)C)cc3)c2c1 5.64%, c1ncc(-c2ccc3c(c2)OCO3)c(NCCc2cnc[nH]2)n1 1.1%, Fc1ccc(Nc2nc(-c3ccoc3)nc3ccccc23)cc1 -21.4%, COc1ccc(CNc2ccnc(-c3cccc(NS(C)(=O)=O)c3)n2)c(OC)c1 8.15%, COc1ccc(CNc2ccnc(-c3ccccc3Cl)n2)c(OC)c1 -26%, CN(C)C(=O)c1ccc(-c2nccc(NCc3cccnc3)n2)cc1 3.73%, c1ccc(CNc2ncncc2-c2ccoc2)cc1 17%, COc1ccc2[nH]cc(CCNc3ccnc(-c4ccoc4)n3)c2c1 -2.92%, Clc1ccccc1-c1nc(NCCN2CCOCC2)c2ccccc2n1 -7.69%, COCCNc1nc(-c2ccccc2C(F)(F)F)nc2ccccc12 5.96%, CN(Cc1ccco1)c1cc(-c2cccnc2)ncn1 -0.973%, FC(F)(F)c1ccccc1-c1cc(NCc2cccs2)ncn1 -14.8%, CC(=O)NCCNc1ncnc2ccc(-c3ccc(C(=O)N(C)C)cc3)cc12 -1.21%, COCCNc1ccnc(-c2c(C)noc2C)n1 9%, COc1ccc2[nH]cc(CCNc3nc(-c4ccccc4CN(C)C)nc4ccccc34)c2c1 -26.8%, CN(C)C(=O)c1ccc(-c2nccc(-n3ccnc3)n2)cc1 5.95%

Experiment: Stat Signaling Pathway (AID 446);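 also: ME-180 cervical cancer cells given 40 pM IL-6 alongside compound; SIE-controlled beta-lactamase reporter measured as 460/530 nm FRET emission ratio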
Details: ME-180 (cervical carcinoma) SIE beta-lactamase reporter, IL-6 stimulated, 5 h; at 7.69 µM (top of the series) unless noted
How it was run: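 Compound effects on IL-6-induced STAT reporter activity were measured in ME-180 cells. After overnight culture, cells were co-treated with 40 pM IL-6 for 5 hrs before beta-lactamase substrate loading at room temperature.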

activity, negative = inhibition, inactive:
CN(C)C(=O)c1ccc(-c2ccc3ncnc(N(C)Cc4ccco4)c3c2)cc1 -9.98%, Cc1ccccc1-c1nccc(-n2ccnc2)n1 12.8%, CN(C)Cc1ccccc1-c1nccc(NC2CC2)n1 5.09%, c1ccc2c(NC3CC3)nc(-c3ccoc3)nc2c1 -5.96%, N#Cc1cccc(-c2cc(-n3ccnc3)ncn2)c1 10.7%, CN(C)C(=O)c1ccc(-c2ccc3ncnc(Nc4ccccc4)c3c2)cc1 0.91%, COc1cccc(-c2cncnc2NCCc2cnc[nH]2)c1 -17%, FC(F)(F)c1ccccc1-c1cncnc1NCCc1cnc[nH]1 -1.23%, CN(Cc1ccco1)c1ccnc(-c2ccoc2)n1 -14.2%, COc1cccc(-c2nc(NCc3cnc(C)cn3)c3ccccc3n2)c1 -10.4%, c1cncc(-c2ccc3ncnc(N4CCNCC4)c3c2)c1 0.928%, CN(C)C(=O)c1ccc(-c2cncnc2NCCN2CCOCC2)cc1 0.853%, COc1ccc2[nH]cc(CCNc3cc(-c4ccccc4CN(C)C)ncn3)c2c1 6.88%, COc1ccc2[nH]cc(CCNc3ccnc(-c4ccccc4C)n3)c2c1 -1.84%, CC(=O)NCCNc1nc(-c2ccc3c(c2)OCO3)nc2ccccc12 4.37%, c1csc(CNc2nc(-c3ccc4c(c3)OCO4)nc3ccccc23)c1 -13.1%, N#Cc1cccc(-c2cc(NCc3cccnc3)ncn2)c1 -25.4%, c1ccc(Nc2ncncc2-c2ccc3c(c2)OCO3)cc1 -14.2%, COc1ccc2[nH]cc(CCNc3ncncc3-c3ccc(C(=O)N(C)C)cc3)c2c1 4.62%, c1ncc(-c2ccc3c(c2)OCO3)c(NCCc2cnc[nH]2)n1 -11.2%, Fc1ccc(Nc2nc(-c3ccoc3)nc3ccccc23)cc1 4.98%, COc1ccc(CNc2ccnc(-c3cccc(NS(C)(=O)=O)c3)n2)c(OC)c1 -1.05%, COc1ccc(CNc2ccnc(-c3ccccc3Cl)n2)c(OC)c1 -16.2%, CN(C)C(=O)c1ccc(-c2nccc(NCc3cccnc3)n2)cc1 2.62%, c1ccc(CNc2ncncc2-c2ccoc2)cc1 -8.66%, COc1ccc2[nH]cc(CCNc3ccnc(-c4ccoc4)n3)c2c1 -23.2%, Clc1ccccc1-c1nc(NCCN2CCOCC2)c2ccccc2n1 -5.23%, COCCNc1nc(-c2ccccc2C(F)(F)F)nc2ccccc12 15.8%, FC(F)(F)c1ccccc1-c1cc(NCc2cccs2)ncn1 5.97%, CC(=O)NCCNc1ncnc2ccc(-c3ccc(C(=O)N(C)C)cc3)cc12 -0.482%, COCCNc1ccnc(-c2c(C)noc2C)n1 5.3%, COc1ccc2[nH]cc(CCNc3nc(-c4ccccc4CN(C)C)nc4ccccc34)c2c1 4.15%, CN(C)C(=O)c1ccc(-c2nccc(-n3ccnc3)n2)cc1 8.25%
